We go through nine compounds from ChEMBL document CHEMBL4513141, “CO-ADD screening of NIH (USA) - Clinical Collection” (2021).

The test system of one experiment is Klebsiella pneumoniae. The settings on record: Concentration 20 uM; ASSAY_TEST Inhibition of Bacterial Growth; detection method Absorption (OD600); MEDIA CAMHB; plate type 384well; NBS; CORNING #3640; time 18 hr.
The next experiment deals with Candida albicans. As to conditions: 20 µM.
The subject of another experiment is Cryptococcus neoformans. As to conditions: Concentration 20 uM; ASSAY_TEST Inhibition of Fungal Growth; detection method Resazurin; Absorption (OD600-OD570); plate type 384well; NBS; CORNING #3640.

Potency and affinity values are given separately.

As a reminder, the Inhibition is the relative decrease from the control value, in per cent. For `O=C(O)c1cc2ccccc2c(Cc2c(O)c(C(=O)O)cc3ccccc23)c1O.OCCOCCN1CCN(C(c2ccccc2)c2ccc(Cl)cc2)CC1` [HYDROXYZINE PAMOATE], the results for the Inhibition in the experiment on Klebsiella pneumoniae, in the experiment with Candida albicans and in the experiment on Cryptococcus neoformans were 14.51%, 5.15% and 7.04%, respectively.
In the case of `Cl.c1ccc(CC2=NCCN2)cc1` [TOLAZOLINE HYDROCHLORIDE], the Inhibition is 3.87% in the experiment with Klebsiella pneumoniae, 2.51% with Candida albicans and -1.43% with Cryptococcus neoformans.
Turning to `COc1cc(C(=O)NS(=O)(=O)c2ccccc2C)ccc1Cc1cn(C)c2ccc(NC(=O)OC3CCCC3)cc12` [ZAFIRLUKAST], the Inhibition is 3.3% with Klebsiella pneumoniae, 0.8% in the experiment with Candida albicans and 1.96% in the experiment with Cryptococcus neoformans.
`Cc1cccc(C)c1OCC(C)N.Cl` (configuration not stated) [MEXILETINE HYDROCHLORIDE]: the figures for the Inhibition in the experiment with Klebsiella pneumoniae, with Candida albicans and in the experiment on Cryptococcus neoformans were 13.5%, 3.72% and -0.12%, respectively.
For `CC(=O)SCC(Cc1ccccc1)C(=O)NCC(=O)OCc1ccccc1` (configuration not stated) [RACECADOTRIL], in that order: 3.98%, 5.86% and -6.78%.
For `CC(=O)Nc1ccc(CC(=O)O)cc1` [ACTARIT] the same measures were 4.76%, -0.65% and 4.09%.
For `CC1(C)O[C@@H]2C[C@H]3[C@@H]4C[C@H](F)C5=CC(=O)C=C[C@]5(C)[C@@]4(F)[C@@H](O)C[C@]3(C)[C@]2(C(=O)CO)O1` [FLUOCINOLONE ACETONIDE], the Inhibition in the experiment on Klebsiella pneumoniae is -0.92%; in the experiment on Candida albicans it was 5.45%; with Cryptococcus neoformans it was 6.47%.
For the compound `Cc1[nH]cnc1CN1CCc2c(c3ccccc3n2C)C1=O.Cl` [ALOSETRON HYDROCHLORIDE], the Inhibition in the experiment on Klebsiella pneumoniae was 15.86%; in the experiment on Candida albicans, 2.6%; with Cryptococcus neoformans, -5.48%.
With `Cl.NC1CCN(c2cccc(Cl)n2)CC1`, the Inhibition turned out to be 7.75% in the experiment with Klebsiella pneumoniae, 2.49% in the experiment on Candida albicans and 0.18% in the experiment on Cryptococcus neoformans.
